D2 antag: HTS Assay for Allosteric Antagonists of the Human D2 Dopamine Receptor: Primary Screen for Antagonists; inhibition, % at 10 µM; AID 485344, 2010; HEK293 TREx D2 cells, calcium flux, dopamine EC80; 2% of 340,000 active; in the data active means inhibition above about 30%; inactive means below that, where a call was filed; further: 0% is about no effect
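Dopamine at EC80 is the agonist stimulus; test compounds precede it by 180 s. Calcium flux read kinetically in a force-coupled, inducible HEK293 T-REx D2 cell line.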
D2 PAM-1: HTS Assay for Positive Allosteric Modulators of the Human D2 Dopamine Receptor: Primary Screen for Potentiators | 0.34% of 340,000 active | D(2) dopamine receptor (Homo sapiens), P14416 | potentiation, % at 10 µM | HEK293 T-REx D2, calcium flux, EC20 dopamine potentiation | AID 485347, 2010;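 active means potentiation over 3 SD above the plate norm, cut at about 30% in these data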; further: 0% is about no effect
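Tetracycline-induced HEK293 T-REx cells force-coupled to calcium signalling expressed D2; compounds were pin-added after a 10 s baseline, read kinetically 180 s, then an EC20 dopamine challenge followed with a further 180 s calcium read.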
D2 ag-1: Beta-Arrestin HTS for Positive Allosteric Modulators of the Human D2 Dopamine Receptor: Agonists; D(2) dopamine receptor (Homo sapiens), P14416; DiscoveRx PathHunter D2 beta-arrestin, luminescence, 90 min; 100% = 57 uM dopamine signal; activation, % (concentration not given with the values); 0.084% of 360,000 active; in the data active means activation above about 40%; inconclusive means between about 15% and that limit
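Agonist mode: compounds alone added to overnight-plated D2 PathHunter cells for 90 min at 37 C, with 57 uM final dopamine (EC100) defining full response. Beta-arrestin recruitment detected by chemiluminescent reagent, read after 1 h at ambient temperature.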
D2 ag-2: HTS Assay for Allosteric Agonists of the Human D2 Dopamine Receptor: Primary Screen for Agonists. D(2) dopamine receptor (Homo sapiens), P14416. HEK293 T-REx D2 cells, calcium flux agonist mode. activation, % at 2 µM. 0.53% of 340,000 active. AID 485358, 2010;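 active means activation over 3 SD above normal in the single-dose calcium agonist read, cut at about 30% in these data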; further: 0% is about no effect
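Tetracycline-induced HEK293 Trex cells with D2 receptor force-coupled to calcium signaling, plated overnight at 30 C and loaded with no-wash calcium dye. Calcium flux read kinetically for 180 s after compound addition; responses flag agonists.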
D2 PAM-2: Beta-Arrestin HTS for Positive Allosteric Modulators of the Human D2 Dopamine Receptor: Potentiators; DiscoveRx D2 beta-arrestin cells, luminescence, 90 min; 100% = 57 uM dopamine signal; potentiation, % (test concentration not listed); 0.23% of 360,000 active; in the data active means potentiation above about 50%; inconclusive means mostly about 30% to 49%
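D2 cells co-treated with compound plus 50 nM dopamine (EC20) for 90 min at 37 deg C to detect potentiation. Beta-arrestin recruitment was read as enzyme-fragment luminescence after 1 h at ambient temperature. Full response was set by 57 uM dopamine.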
D3 arrestin ag: qHTS of D3 Dopamine Receptor Agonist: D3 Dopamine Receptor B-arrestin Agonist Confirmatory Assay; shares compounds with D2 ag-2; DiscoveRx D3 beta-arrestin cells, luminescence, 90 min; Potency, µM (titrated, usually from 76.9 µM), without a hit: at the top dose activation, actives largely listed as activators; 4% of 2,300 active; AID 720506, 2013;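 further: potency means the concentration at half of the fitted maximal effect; 100% = dopamine control response; nearly all actives have a fitted effect of over 70% in size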
Target sequence (P35462 whole entry, looked up): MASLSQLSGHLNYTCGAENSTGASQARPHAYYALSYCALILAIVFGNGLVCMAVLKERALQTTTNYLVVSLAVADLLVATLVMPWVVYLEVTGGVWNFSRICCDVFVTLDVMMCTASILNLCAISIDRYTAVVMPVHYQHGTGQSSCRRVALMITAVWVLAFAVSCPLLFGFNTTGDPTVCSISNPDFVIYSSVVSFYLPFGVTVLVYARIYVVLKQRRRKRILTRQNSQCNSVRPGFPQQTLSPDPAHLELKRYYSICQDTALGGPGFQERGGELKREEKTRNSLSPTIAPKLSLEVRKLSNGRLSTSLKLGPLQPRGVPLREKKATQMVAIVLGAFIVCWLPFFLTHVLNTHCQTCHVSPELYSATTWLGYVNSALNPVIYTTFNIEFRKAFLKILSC
D2 ag-3: qHTS of D3 Dopamine Receptor Agonist: D2 Dopamine Receptor B-arrestin Agonist Counterscreen | DiscoveRx PathHunter D2 beta-arrestin, luminescence, 90 min; response scale: percent relative to full dopamine signal | Potency, µM (series often up to 76.9 µM), without a hit: at the highest dose activation, most hits filed as activators | shares compounds with D2 ag-2 | 5.9% of 2,300 active; further: potency means the concentration at half of the fitted maximal effect; % of control where 0% means no effect; nearly all actives have a fitted effect of over 70% in size
The depositor's hits bear a star; ? = inconclusive; . = not tested or not shown. Shown are actives, neighbours in structure and some others; about 2.4% of the full set was active somewhere. Unless noted, the call rests on the fitted dose curve; in most records, active means well fitted activation curve with a large enough effect; inconclusive means small, poorly fitted or top-dose-only effect; inactive means flat fitted curve, though single readings scatter.

SMILES	D2 antag	D2 PAM-1	D2 ag-1	D2 ag-2	D2 PAM-2	D3 arrestin ag	D2 ag-3
CCCCOc1ccccc1NC(=O)Cn1c(-c2cncs2)nc2ccccc21	.	-3	.	.	.	.	.
O=C(OCCN1C(=O)c2cccc3c(N4CCOCC4)ccc(c23)C1=O)c1ccccc1Cl	.	-6	7	.	10	?	?
O=S(=O)(NCC1CCCN(Cc2ccccc2O)C1)c1cccc2cccnc12 (stereo not given)	18	-21	-3	49*	-36	-6%	0%
N#Cc1ccsc1NC(=O)CN1CCN(c2ccccn2)CC1	31*	-7	?	41*	5	?	?
Cc1ccc2[nH]c(=O)c3cc(C(=O)N(C)Cc4ccco4)sc3c2c1	-11	-12	-6	82*	-1	-3%	-3%
O=C(O)c1ccccc1C(=O)N1CC=C(c2ccccc2)CC1	4	-18	0	29	-30	-3%	6%
O=C(CSc1nnc(Cc2ccccc2)n1-c1ccc(Cl)cc1)N1CCOCC1	-4	2	0	40*	-8	2%	-1%
CCc1ccc(CN2CCCC(CCC(=O)N3CCN(c4ccccn4)CC3)C2)o1 (stereo not given)	-22	-17	1	25	-20	-15%	-1%
COc1ccc(/C(N)=N/OC(=O)c2ccco2)cc1	6	1	3	4	19	.	.
O=S(=O)(c1ccc(F)cc1)N1CCC(O)(c2ccc3c(c2)OCO3)CC1	1	6	0	-1	-12	.	.
COc1ccc(/C=C/C(=O)NC(=S)NN2CCCCC2c2cccnc2)cc1OC (stereo not given)	-4	-19	-2	49*	-8	4%	2%
COc1ccc(CN2CCN(c3ncccn3)CC2)c(OC)c1	69*	-5	45*	56*	16	?	?
COc1cc(C)c(CN2CCC(Cc3ccccc3)CC2)cc1C	.	-19	-5	.	-7	.	.
CCOc1ccc(/C(O)=C2/C(=O)C(=O)N(c3ncccn3)C2c2ccccc2)cc1 (stereo not given)	-5	-18	-8	50*	-11	-9%	-5%
COc1cccc(NC(=O)CN(C)C(=O)C(Sc2ccccc2)c2ccccc2)c1 (stereo not given)	0	-13	-4	0	-13	-4%	0%
Cc1ccc(Cn2c(CO)cnc2SCC(=O)NCc2ccccc2Cl)cc1	.	-5	.	1	.	.	.
S=c1[nH]c(-c2ccccc2)cn1/N=C/c1ccccc1Br	-12	-5	-2	0	-47	.	.
O=[N+]([O-])c1ccc(OCC(O)CN2CCN(c3ccccc3F)CC2)cc1 (stereo not given)	91*	-26	?	79*	-15	?	?
COc1ccc(C2=NOC3(CC(=O)N(c4ccc(F)cc4)C3=O)C2)c(OC)c1 (stereo not given)	5	-13	0	-1	0	.	.
CN(C)c1ccc(/C=N/N2CCN(c3ccccn3)CC2)cc1	16	-23	?	45*	21	8%	13%
COc1cc2[nH]c3c(=O)n4c(nc3c2cc1OC)SCCC4	6	7	0	1	14	7%	-3%
CCC1CN(S(=O)(=O)c2cc(-c3cc(C)no3)ccc2C)c2cc(Cl)ccc2O1 (stereo not given)	.	-1	.	1	.	.	.
COc1cc(Cn2cnnn2)ccc1O	20	-4	-2	0	-14	2%	0%
Cc1cc(NC(=O)CSCC(=O)Nc2cc(C(F)(F)F)ccc2N2CCOCC2)no1	-19	7	3	0	-4	-6%	-2%
Nc1c(Cl)ncnc1NCC(O)CO (stereo not given)	1	2	-2	0	-1	-12%	-2%
SMILES	D2 antag	D2 PAM-1	D2 ag-1	D2 ag-2	D2 PAM-2	D3 arrestin ag	D2 ag-3
N#C/C(=C\c1ccccc1)C(=O)Nc1sc2c(c1C(N)=O)CCC2	.	1	.	0	.	.	.
CC1CC(C)CN(CCOc2cccc(Cl)c2Cl)C1 (stereo not given)	86*	-27	41*	88*	16	?	?
O=C(O)c1ccc(/C=C2\SC(=S)N(Nc3ccccc3)C2=O)cc1	6	7	-14	3	-3	?	2%
Cc1ccc(CNC(=O)c2nnn(-c3cccc(C)c3)c2N)cc1	.	.	-2	.	-7	.	.
COc1ccc(-c2cc(C#N)nc(Cl)n2)cc1	26	5	-2	3	-4	-15%	-3%
CCOc1ccc(N2C(=O)CC(NC3CCN(C(=O)c4ccc(F)cc4)CC3)C2=O)cc1 (stereo not given)	38*	2	-2	0	13	4%	-1%
Cc1cccc(C)c1NC(=S)NCCc1ccc(O)c(O)c1	67*	-20	5	57*	7	-8%	?
CC(=O)c1cccc(CN2CCCC(N3CCN(c4ccccc4F)CC3)C2)c1 (stereo not given)	.	-28	12	.	-1	8%	?
CC(CCc1ccc(O)cc1)NC1C2CC3CC(C2)CC1C3 (stereo not given)	71*	-24	4	38*	-20	-3%	10%
Cc1ccc(NC(=O)N2CCCC(c3ccccc3)C2)cc1 (stereo not given)	.	.	?	.	-1	4%	8%
CC(=O)CSc1nnc(-c2ccc(S(=O)(=O)N3CCOCC3)cc2)n1C	.	.	1	.	-3	-2%	-3%
Cc1ccc(NC(=O)[C@@H]2CCCN2S(=O)(=O)c2ccccc2F)cc1	-12	1	-2	1	2	.	.
Cc1ccc(C(=O)NCCSC(C)(C)C)cc1	3	-4	-2	0	-6	.	.
Cc1cccc(N(CC(=O)NCc2ccco2)C(=O)CCC(=O)Nc2ccccn2)c1C	-2	-5	-2	0	-7	.	.
COc1ccc(OC)c(NC(=O)CSc2ncc3c(n2)-c2ccccc2N(C)S3(=O)=O)c1	.	-5	.	0	.	.	.
CC(=O)c1cccc(NC(=O)c2cc(C)nc3c2c(C)nn3-c2cccc(Cl)c2C)c1	.	-9	.	0	.	.	.

Source: PubChem (National Center for Advancing Translational Sciences (NCATS))
